Assay results from PubChem BioAssay (NCATS).
Records with an inconclusive call do not appear. A number with no mark means an inactive call. Calls come from the whole dose curve; as a rule, active = well fitted inhibition curve with a large enough effect; inconclusive = small, poorly fitted or top-dose-only effect; inactive = no such curve, though single readings can be large or run the other way.

Assay: Primary qHTS for small molecule stabilizers of the endoplasmic reticulum resident proteome: Secreted ER Calcium Modulated Protein (SERCaMP) assay (AID 1508630)
Conditions: SH-SY5Y GLuc-SERCaMP (Gaussia luciferase released on ER calcium loss) secretion, thapsigargin, luminescence; series mostly up to 38.4 µM; activity change, negative = inhibition: at the top concentration
Procedure, shortened: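 The SH-SY5Y reporter protocol was run at 3 concentrations up to 38.3 uM (primary) or 11 concentrations (follow-up): 16 h compound, 100 nM thapsigargin for 4 h, then extracellular luciferase luminescence.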
% is set by controls: 0 for no effect and ±100 for the full control effect.

Compared with `OCCCNc1cc(-c2ccnc(Nc3cccc(Cl)c3)n2)ccn1`, `Nc1ccccc1NC(=O)c1ccc(CNc2nccc(-c3cccnc3)n2)cc1` is lower in “activity change, negative = inhibition” value: 11.6% for the first, 0% for the second.

Going from `COc1cc2c(Oc3ccc(-c4cnc(Nc5ccc(F)cc5)n(C)c4=O)cc3F)ccnc2cc1OCCCN1CCOCC1` to `Nc1nccc(Oc2ccc(NC(=O)c3c[nH]cc(-c4ccc(F)cc4)c3=O)cc2F)c1Cl`, the “activity change, negative = inhibition” value falls from 98.9% to 48.4%.

Compared with `C#Cc1cccc(Nc2ncnc3cc(OC)c(OCCCCCCC(=O)NO)cc23)c1`, `CN(C)Cc1c(C(=O)NCCOc2ccc(C(=O)NO)cc2)oc2ccccc12` is lower in “activity change, negative = inhibition” value: 170% for the first, 75% for the second.

Going from `CCS(=O)(=O)c1cccc(-c2cc(C(=O)NC3CCN(C)CC3)c(C)c3[nH]c4ncc(C)cc4c23)c1` to `Cc1ccc(C(=O)Nc2cccc(C(F)(F)F)c2)cc1-c1ccc2nc(NCCN3CCOCC3)ncc2c1`, the “activity change, negative = inhibition” value falls from 85.4% to 0%.

Compared with `CCCCc1nc2cc(C=CC(=O)NO)ccc2n1CCN(CC)CC`, `O=C(C=Cc1cccnc1)NCCCCC1CCN(C(=O)c2ccccc2)CC1` is lower in “activity change, negative = inhibition” value: 155% for the first, -60.9% for the second.

`CC(C)(C)c1cnc(CSc2cnc(NC(=O)C3CCNCC3)s2)o1` and `C[C@@H](Oc1cc(-c2cnn(C3CCNCC3)c2)cnc1N)c1c(Cl)ccc(F)c1Cl` are the same in “activity change, negative = inhibition” value: 0% for the first, 0% for the second.

Going from `Nc1ncnc2c1c(-c1cccc(OCc3ccccc3)c1)cn2C1CC(CN2CCCC2)C1` (stereo not given) to `COc1ccc2c(OCc3nnc4ccc(-c5ccccc5)nn34)ccnc2c1`, the “activity change, negative = inhibition” value falls from 234% to 15.9%.

Going from `CC(C)c1cnn2c(NCc3ccccc3)cc(N[C@@H](CO)[C@H](O)CO)nc12` to `CC(C)c1nn(-c2c(Cl)cccc2Cl)c2nc(Cc3ccc(OCCO)cc3)[nH]c(=O)c12`, the “activity change, negative = inhibition” value falls from 345% to 244%.

Compared with `CC1(C)CC(=O)c2c(C(F)(F)F)nn(-c3ccc(C(N)=O)c(NC4CCC(OC(=O)CN)CC4)c3)c2C1` (stereo not given), `CN1CCN(Cc2ccc(NC(=O)Nc3ccc(Oc4cc(NC(=O)C5CC5)ncn4)cc3)cc2C(F)(F)F)CC1` is higher in “activity change, negative = inhibition” value: 0% for the first, 269% for the second.

Going from `Cc1cc(Nc2cc(CN3CCOCC3)c3nc(C)c(Cc4ccc(Cl)cc4F)n3n2)n[nH]1` to `Cc1cc(Nc2nc(N[C@@H](C)c3ccc(F)cc3)c(C#N)cc2F)n[nH]1`, the “activity change, negative = inhibition” value rises from 45.9% to 90.1%.

Going from `CC(C)(C)NC(=O)[C@H]1CN(Cc2cccnc2)CCN1C[C@@H](O)C[C@@H](Cc1ccccc1)C(=O)N[C@H]1c2ccccc2C[C@H]1O` to `O=C(Nc1nc2cccc(-c3ccc(CN4CCS(=O)(=O)CC4)cc3)n2n1)C1CC1`, the “activity change, negative = inhibition” value falls from 86.1% to 0%.

`Cn1cncc1[C@@](N)(c1ccc(Cl)cc1)c1ccc2c(c1)c(-c1cccc(Cl)c1)cc(=O)n2C` and `Cn1c2ccccc2c2c3c(c4c5ccccc5n(CCC#N)c4c21)CNC3=O` are the same in “activity change, negative = inhibition” value: 0% for the first, 0% for the second.

Compared with `c1ccc2c(CCNc3ccc(Nc4ccncc4)cc3)c[nH]c2c1`, `CCC[C@H](NC(=O)C(C#N)=Cc1cccc(Br)n1)c1ccccc1` is higher in “activity change, negative = inhibition” value: 168% for the first, 410% for the second.

Compared with `CC(C)c1noc(N2CCC(COc3ccc(-c4ccc(S(C)(=O)=O)cc4)nc3)CC2)n1`, `O=C(O)Cn1nnc(-c2cc(N3CCC(Oc4cc(F)ccc4Br)CC3)no2)n1` is lower in “activity change, negative = inhibition” value: 139% for the first, 0% for the second.

Going from `COC(=O)C[C@](O)(CCCC(C)(C)O)C(=O)O[C@@H]1C(OC)=C[C@]23CCCN2CCc2cc4c(cc2[C@H]13)OCO4` to `COc1c(N2C[C@@H]3CCCN[C@H]3C2)c(F)cc2c(=O)c(C(=O)O)cn(C3CC3)c12`, the “activity change, negative = inhibition” value falls from 66.3% to 0%.

Compared with `CC=C1NC(=O)[C@H]2CSSCCC=C[C@H](CC(=O)N[C@H](C(C)C)C(=O)N2)OC(=O)[C@H](C(C)C)NC1=O`, `CNC(=O)c1nn(C)c2c1C(C)(C)Cc1cnc(Nc3ccc(N4CCN(C)CC4)cc3)nc1-2` is higher in “activity change, negative = inhibition” value: 38.7% for the first, 299% for the second.

First: COc1cc(Nc2ncc(F)c(Nc3ccc4c(n3)N(COP(=O)(O)O)C(=O)C(C)(C)O4)n2)cc(OC)c1OC
Second: COc1ccc(C(=O)CC2(O)C(=O)Nc3c(Cl)ccc(Cl)c32)cc1 (stereo not given)
The “activity change, negative = inhibition” value of the first is lower: 0% for the first, 188% for the second.

With `COc1c(OCCCN2CCOCC2)ccc2c3n(c(=NC(=O)c4cnc(N)nc4)nc12)CCN3` the “activity change, negative = inhibition” value was 131% [at 21.6 µM].
